PubChem BioAssay (NCI)
About 83,000 compounds went through this panel and 20% of them were active in at least one assay; those are over-represented in the sample as a whole.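 Single-dose data. Exposure time 48 hours. Values below 10 considered active.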 Activity calls are given as the source filed them.

These molecules were tested on HCT-15 colon (assay: NCI-60 one-dose screen, 48 h (100 = growth as untreated, 0 = no growth, -100 = all killed)). Settings: 10 µM unless noted.
Procedure: Growth inhibition of the HCT-15 human tumor cell line is measured as a screen for anti-cancer activity. Cells are grown in 96 well plates and exposed to the test compound for 48 hours. Compounds are tested at a single concentration, which is 10^-5 M for most compounds. The reported endpoint is percent growth (GI% or GIPRCNT), where numbers from 0 - 100% represent growth inhibition, and numbers from -100% - 0 represent cell death. For example, a value of 40 represents 60% growth inhibition. A value of 0 means no net growth occurred over the course of the experiment. A value of -40 indicates 40% of cells at the beginning of the experiment died by the end of the experiment. A value of -100 means all cells are dead at the end of the experiment.
NCI-60 Human Tumor Cell Lines Screen was performed using the standard one-dose NCI protocol, which is described in more detail at https://dtp.cancer.gov/discovery_development/nci-60/default.htm.
Compounds with GIPRCNT values below 10 were considered active. Activity score was based on GIPRCNT using the following formula: […]
Score is 0 for GIPRCNT values of 100 or above, 50 for GIPRCNT values of 0, and 100 for GIPRCNT values of -100.

SMILES | growth
CC(C)=CCC[C@](C)(O)[C@H]1CC[C@]2(C)[C@@H]1CC[C@@H]1[C@@]3(C)CC[C@H](N)C(C)(C)[C@@H]3CC[C@]12C | 20.3% (inactive)
Cc1ccc(N2CCN(C3=C(Cl)C(=O)c4ncccc4C3=O)CC2)cc1 | 21% (inactive)
NS(=O)(=O)c1ccc(Nc2nc(N/N=C/C=C/c3ccccc3)nc(Nc3ccccc3)n2)cc1 | 45% (inactive)
COc1ccc(C2CC(c3cccc(OCCCCOc4cccc(C5=NOC(c6ccc(OC)cc6)C5)c4)c3)=NO2)cc1 (stereo not given) | 77.3% (inactive)
COc1cc(/C=C2/C(=O)Nc3ccc(Cl)cc32)ccc1OCc1ccc(Cl)cc1 | 86.5% (inactive)
O=C(CCCCCCN1CC(=O)N2[C@@H](c3ccc(Cl)s3)c3[nH]c4ccccc4c3C[C@H]2C1=O)NO | 77.1% (inactive)
CN(C)S(=O)(=O)c1ccc(-c2nc(C(Cl)Cl)nc3cc(-c4ccc(F)cc4)nn23)cc1 | -35.7% (active)
c1ccc(-c2cn3c(-c4c[nH]c5ccccc45)csc3n2)cc1 | 85.6% (inactive)
COc1ccc2[nH]cc(-c3nc(N)nnc3-c3cn(C)c4ccc(Br)cc34)c2c1 | 22% (inactive)
COc1ccc2c(c1)c(-c1nnc(N)nc1-c1c[nH]c3ccc(F)cc13)cn2C | 27.7% (inactive)
Cn1cc(-c2cc3ncnc(Nc4ccc(NC(=O)Nc5cc(C(C)(C)C)on5)cc4)c3s2)cn1 | 27.9% (inactive)
CC1=C(C)C(=O)C(Nc2ccc(C)cc2)=C(Br)C1=O | 95.9% (inactive)
CCOC(=O)c1cccc(NC2=C(Cl)C(=O)C(C)=C(C)C2=O)c1 | 99.3% (inactive)
NS(=O)(=O)c1ccc(Nc2nc(Nc3ccccc3)nc(N3N=C(c4ccc(Cl)cc4)CC3c3ccc(Cl)cc3)n2)cc1 (stereo not given) | 36.6% (inactive)
N#Cc1c(-c2cccs2)cc(-c2cnccn2)nc1SCC(=O)N/N=C/c1ccncc1 | 106% (inactive)
CCCCc1nc2c(N)nc3ccccc3c2n1Cc1cccc(CN)c1 | 55.9% (inactive)
C[C@H](Nc1ncnc2ccc(-c3cnc(Cl)c(NS(C)(=O)=O)c3)cc12)c1ccccc1 | -23.7% (active)
COC(=O)c1ccc(NC2=C(Cl)C(=O)c3nc(C)ccc3C2=O)cc1 | 22.7% (inactive)
O=C1Nc2ccccc2/C1=C/c1ccc(OCC(=O)c2ccccc2)cc1 | 96.8% (inactive)
N#C/C(=C\c1ccc(-c2ccc(Cl)c(Cl)c2)o1)C(=O)Nc1ncc(Cc2ccc(Cl)cc2)s1 | 13.5% (inactive)

SMILES | growth
CC[C@]12C=CCN3CC[C@@]4(c5ccc(OC)cc5N(C)[C@H]4[C@@](O)(C(=O)OC)[C@@H]1OC(=O)CCN1CCc4ccccc4C1)[C@@H]32 | 84.8% (inactive)
Nc1cc(C(=O)N/N=C\c2ccc(OC(F)F)c(OC3CCCC3)c2)nn1CC(O)c1ccccc1 (stereo not given) | 99.1% (inactive)
Cc1nc(N)sc1-c1csc(Nc2ccc(C(F)(F)F)cc2)n1 | 7.03% (active)
Cn1cc(-c2nnc(N)nc2-c2c[nH]c3ccc(F)cc23)c2cc(Br)ccc21 | 16.9% (inactive)
C#Cc1nc(/C=C/CCCCCCC(=O)NO)cs1 | 77% (inactive)
O=C(Nc1ccc(Cl)c(C(F)(F)F)c1)Nc1ccc2oc(=O)ccc2c1 | 16.6% (inactive)
O=C(CSc1nc2ccccc2c(=O)n1CCc1ccccc1)Nc1ccc(S(=O)(=O)Nc2ccc(Cl)nn2)cc1 | 92.4% (inactive)
COc1ccc(-c2nc(C#N)c(N3CCC(S(=O)(=O)N4CCOCC4)CC3)o2)cc1 | 105% (inactive)
O=C1[C@H]2Cc3c([nH]c4ccccc34)[C@H](c3ccc(Br)cc3)N2C(=O)CN1C1CCN(CC2CCCCC2)CC1 | 38.8% (inactive)
O=C(/C=C/c1ccccc1Cl)Nc1ncc(Cc2cc(Cl)ccc2Cl)s1 | 21.7% (inactive)
C#C[C@]1(O)CC[C@H]2[C@@H]3CC=C4c5sc(N(C)c6ccccc6)nc5CC[C@]4(C)[C@H]3CC[C@@]21C | 27.8% (inactive)
C#C[C@]1(O)CC[C@H]2[C@@H]3CC=C4c5sc(Nc6ncccc6C)nc5CC[C@]4(C)[C@H]3CC[C@@]21C | -1.06% (active)
OCC(Nc1ncnc2ccc(-c3cnc4cnccn34)cc12)c1ccccc1 (stereo not given) | 92.3% (inactive)
CCc1cc2c(cc1Cl)nc1c(=O)[nH]c(=O)nc-1n2CCOCC(C)(C)C | 58.3% (inactive)
Cc1cc(Br)ccc1-n1cc(C#N)c(N)c1C(=O)c1ccc(Br)cc1 | 97.6% (inactive)
NS(=O)(=O)c1nnc(/N=C/c2c(O)[nH]c3ccccc23)s1 | 102% (inactive)
Cc1ccccc1N1CCN(C2=C(Cl)C(=O)c3ncccc3C2=O)CC1 | 4.38% (active)
Cc1cc2nc3c4cc(C#N)ccc4n(CCN(C)C)c3nc2cc1C | 2.02% (active)
Fc1ccc(-c2cn3c(-c4c[nH]c5ccc(Br)cc45)csc3n2)cc1 | 77.8% (inactive)
Cn1cc(-c2nnc(N)nc2-c2c[nH]c3ccc(Br)cc23)c2cc(Br)ccc21 | 91.3% (inactive)
